# TDP1 block: blocks human tyrosyl-DNA phosphodiesterase 1; recombinant TDP1, AlphaScreen DNA substrate cleavage; Potency, µM (highest dose often 130 µM), without a hit: at the top dose activity change, negative = inhibition, most hits filed as inhibitors; hit rate 0.28% among 350,000; AID 485290; further: potency means the concentration at half of the fitted maximal effect; nearly all actives have a fitted effect of over 40% in size
# Target sequence (Q9NUW8 whole entry, looked up): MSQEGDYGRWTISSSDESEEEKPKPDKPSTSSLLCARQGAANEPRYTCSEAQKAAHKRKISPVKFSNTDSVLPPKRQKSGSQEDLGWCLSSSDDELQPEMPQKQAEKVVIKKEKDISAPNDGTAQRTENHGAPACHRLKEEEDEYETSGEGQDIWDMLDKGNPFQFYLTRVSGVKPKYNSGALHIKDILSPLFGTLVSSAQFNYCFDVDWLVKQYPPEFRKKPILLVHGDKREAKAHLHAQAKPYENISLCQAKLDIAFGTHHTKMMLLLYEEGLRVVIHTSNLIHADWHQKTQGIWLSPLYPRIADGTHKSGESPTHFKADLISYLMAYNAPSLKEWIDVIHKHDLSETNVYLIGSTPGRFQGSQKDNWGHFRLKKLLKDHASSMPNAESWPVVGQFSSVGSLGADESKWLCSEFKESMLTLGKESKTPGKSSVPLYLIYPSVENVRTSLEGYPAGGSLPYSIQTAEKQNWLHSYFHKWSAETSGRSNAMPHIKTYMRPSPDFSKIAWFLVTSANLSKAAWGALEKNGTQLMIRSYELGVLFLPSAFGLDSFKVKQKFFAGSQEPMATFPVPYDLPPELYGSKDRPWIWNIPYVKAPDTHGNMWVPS
#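 Steps: enzyme plus compound, 15 min RT; add biotin/phosphotyrosine-FITC oligonucleotide (15 nM final), react 5 min; add donor/acceptor beads (10 ug/ml final), 10 min; read AlphaScreen. Tdp1 at 1 nM final.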
# ELG1 repair inh: ELG1-dependent DNA repair inhibition; HEK293T ELG1-luciferase reporter, luminescence, 16 h; DNA damage induced by 5-fluorouridine; Potency, µM (series often up to 46.1 µM), without a hit: top-dose activity change, negative = inhibition, usual class: inhibitors; hit rate 2.3% among 330,000; further: potency means the concentration at half of the fitted maximal effect; nearly all actives have a fitted effect of over 55% in size
#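 Reporter activity after DNA damage by 5-fluorouridine is monitored. Compound-treated cells incubate 16 hr at 37 °C, then ONE-Glo is added for 30 min before luminescence reading.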
# DT40 TDP1 no CPT: qHTS for Inhibitors of human tyrosyl-DNA phosphodiesterase 1 (TDP1): qHTS in cells in absence of CPT. AID 686978, 2013. Potency, µM (highest dose often 46.2 µM), for inactives: at the top dose activity change, negative = growth inhibition, most hits filed as inhibitors. DT40 Tdp1-/- hTDP1 cells, no CPT, ATP luminescence, 48 h. hit rate 15% among 420,000; further: potency means the concentration at half of the fitted maximal effect; nearly all actives have a fitted effect of over 55% in size
#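 No-CPT arm: Tdp1-/-;hTDP1 DT40 cells (400/well) plus compounds, incubated ≥48 hr at 37 °C. Readout CellTiter-Glo luminescence.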
# TDP1 cell CPT: DT40-hTDP1 cell growth loss with CPT; hit rate 12% among 420,000; Potency, µM (titrated, usually from 46.2 µM), inactives show at the top dose activity change, negative = growth inhibition, hits mostly inhibitors; chicken DT40 Tdp1-/-;hTDP1 cells + 20 nM CPT, ATP luminescence, 48 h; further: potency means the concentration at half of the fitted maximal effect; nearly all actives have a fitted effect of over 55% in size
#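 Cell growth measured by CellTiter-Glo luminescence after a minimum 48 h, 37 C compound exposure with 20 nM CPT in Tdp1-knockout DT40 cells stably expressing hTDP1, seeded 400/well; qHTS titration format.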
# IL-1B inflam inh: inhibitors of inflammasome signaling (IL-1 beta secretion). activity change, % at 57.5 µM. THP-1 LPS/ATP IL-1B secretion, AlphaLISA, 16 h; stronger effect = lower value. hit rate 4.7% among 360,000; in the data active means activity change below about -50%; inconclusive means mostly about -30% to -49%
#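 Secreted IL-1B measured by AlphaLISA bead assay after 16 h compound exposure of THP-1 cells; compounds (final up to 57.5 uM) added 1 h before LPS (250 ng/mL) and ATP (1.25 mM) stimulation; lower signal means less secretion.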
# Giardia kill: kills Giardia lamblia; Giardia lamblia trophozoite viability; activity change, % at 7.66 µM, hits read low; hit rate 0.15% among 340,000; AID 540267; in the data active means activity change below about -80%; inconclusive means between about -30% and that limit;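 further: parasites exposed to compound for two days anaerobically before the ATP read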
#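 Anaerobic 48 hrs incubation at 37 deg C of 100 trophozoites/well with test compounds; ATPLite 1-Step luminescence, 15-30 min RT, reports cellular ATP as viability.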
# An asterisk follows results filed as active; ? = inconclusive; . = no result shown; [ ] = remark or other dose. Only some compounds are listed: those with a hit (about 19% of all), similar ones and a draw of the others. Unless noted, the call rests on the fitted dose curve; in most records, active means well fitted curve in the direction sought with a large enough effect; inconclusive means small, poorly fitted or top-dose-only effect, or another doubt; inactive means no such curve, though single readings can be large; an effect the other way counts as inactive or inconclusive. On the % scale 0 is the no-effect control and ±100 the full control effect.
SMILES,TDP1 block,ELG1 repair inh,DT40 TDP1 no CPT,TDP1 cell CPT,IL-1B inflam inh,Giardia kill
Cc1sc(NC(=O)c2ccco2)c(C(c2ccc(F)cc2)N2CCN(C)CC2)c1C (stereo unspecified),5%,-1%,?,?,-71*,-7
Cc1ccc(C)c(Cn2c(-c3cccs3)nc3ccccc32)c1,0%,.,?,?,.,.
COC(=O)COc1cccc2c(=O)n(CC(=O)Nc3ccc4c(c3)OCCO4)ccc12,.,0%,-13%,-15%,-50*,-6
CCc1ccccc1NC(=O)CCCN1C(=O)CCn2nc(-c3cn(C)c4ccccc34)cc21,8%,.,-23%,-25%,.,.
COc1ccc2[nH]c(-c3ccccc3)cc2c1,10%,?,0%,8%,-12,1
C[C@H](CO)N1C[C@H](C)[C@@H](CN(C)S(=O)(=O)c2ccc(Cl)cc2)Oc2ccc(NS(=O)(=O)c3ccccc3)cc2CC1=O,1%,-3%,?,10µM*,-27,-21
COc1ccccc1NC(=O)CCc1nc2sc3c(c2c(=O)[nH]1)CCCC3,-5%,?,2.9µM*,12µM*,23,-2
CCOC(=O)c1ccc(S(=O)(=O)N2CCC(N3CCCCCC3)CC2)cc1,.,.,-28%,-19%,-3,.
N#Cc1ccc(CN(c2ccncc2)S(=O)(=O)c2ccccc2)cc1,12%,-8%,-12%,3%,-2,10
CCc1cnc2c(c1SCc1cc(OC)cc(OC)c1)c(=O)n(C)c(=O)n2C,0%,.,?,?,.,.
N#CCCN(CC#Cc1ccccc1)OCc1ccccc1,-2%[21 µM],.,.,.,.,.
O=C(Cc1ccc(S(=O)(=O)N2CCCCC2)cc1)NCc1ccc(Cl)cc1,0%,-26%,-24%,29µM*,0,28
Cc1ccc2nccc(C(=O)N3CCCC(Nc4ccc(C)c(C)c4)C3)c2c1 (stereo unspecified),8%,-21%,?,?,2,-6
Cc1nc2ccc(C(=O)Nc3cccc(OCC(=O)N(C)C)c3)cn2c1N(C)CC1CCCCC1,.,.,13µM*,21µM*,-51*,.
COc1cccc(CNC(=O)CCc2nnc3n(CC(C)C)c(=O)c4ccccc4n23)c1,1%,.,-10%,19%,.,.
COc1ccc(-c2c(-c3cc(OC)cc(OC)c3)n(C)c3ccc(-c4ccc(S(N)(=O)=O)cc4)cc23)cc1,3%,?,4.1µM*,10µM*,-54*,9
C[C@H]1CN([C@@H](C)CO)S(=O)(=O)c2ccc(Br)cc2O[C@H]1CN(C)S(=O)(=O)c1ccccc1,.,.,16µM*,16µM*,8,.
Cc1cccc(-c2cnc(C)nc2C2CCCN(C(=O)c3cccc(Cn4cccn4)c3)C2)c1 (stereo unspecified),.,.,?,3.3µM*,.,.
CCOC(=O)c1c(C)nc2sc3c(c2c1-c1ccc(OC)cc1)NC(c1ccccc1)NC3=O (stereo unspecified),2%,16µM*,18µM*,?,81,2
CC(C)(C)Nc1nc(C(N)=O)nc(N2CCOCC2)n1,7%,18%,?,?,-9,-10
COC(=O)c1cccc(NC(=O)/C(=C\c2ccccc2)NC(=O)c2ccccc2Cl)c1,-3%,?,?,?,-7,-12
NC(=O)N/N=C/c1c(O)ccc2oc3c(c12)CCCC3,9%,-19%,?,?,-98*,-6
CCOc1ccc(NC(=O)Cn2ncc3c2-c2cc(C)ccc2OC3)cc1,3%,.,-15%,-9%,.,.
O=C(COc1ccc(Br)cc1)N1CCN(c2ccc([N+](=O)[O-])c(N3CCCCC3)c2)CC1,8%,-24%,21µM*,?,-20,-18
Cc1cn2c(=O)c3ccccc3nc2n2c(=O)c3ccccc3nc12,6%,.,2%[9.04 µM],10%[9.04 µM],.,.
SMILES,TDP1 block,ELG1 repair inh,DT40 TDP1 no CPT,TDP1 cell CPT,IL-1B inflam inh,Giardia kill
O=C(NNC(=S)Nc1ccccc1)c1cc(-c2cccnc2)nc2ccccc12,9%,7%,-14%,-21%,-7,-7
CC(=O)Nc1ccccc1-c1nc(CNC(=O)c2ccc(-c3ccccc3F)cc2)c(C)o1,.,.,-7%,11%,.,.
O=C(Nc1ccc(F)cc1F)C1CCN(c2ncccn2)CC1,-7%,.,?,?,.,.
O=C(NCCc1ccccc1)C1Cc2c(-c3ccc4c(c3)OCO4)ccnc2O1 (stereo unspecified),.,.,16µM*,21µM*,-1,.
COc1ccc(CN2C(=O)c3ccccc3C2=O)cc1C(=O)Nc1ccccc1N1CCOCC1,11%,?,16µM*,?,77,3
Nc1cnc(Nc2ccc(Br)cc2)nc1N,10%,?,15µM*,?,-7,-18
CC(C)(C)C1CCC(CN2C(Nc3ccccc3)=NC[C@@H]2Cc2ccccc2)CC1 (stereo partly specified),3%,-9%,13µM*,23µM*,?,-12
COc1ccc(C(C(=O)NCc2ccccc2)N(Cc2cccnc2)C(=O)c2snc(C(N)=O)c2N)cc1OC (stereo unspecified),.,-10%,-10%,-4%,0,-5
COC(=O)c1ccc(/C=C/c2ccc3cccc(OC(C)=O)c3n2)cc1,3%,?,21µM*,18µM*,13,0
O=C(NC1CC1)c1c(O)c2ccccc2[nH]c1=O,.,?,-14%,?,-61*,4
COC(=O)c1ccccc1NC(=O)CSc1nc2sc3c(c2c(=O)[nH]1)CCCC3,-8%,.,9.2µM*,12µM*,.,-2
O=C(CN1C(=O)C(=O)c2ccccc21)OCN1C(=O)c2ccccc2C1=O,-3%,4%,-8%,-5%,12,-8
CN(c1ccc(O)cc1)S(=O)(=O)c1ccc2ccccc2c1,0%,?,?,12%,-62*,-20

# Screens (PubChem BioAssay)
